Reference: PubChem BioAssay (NCI)
About 79,000 compounds went through this panel and 15% of them were active in at least one assay; those are over-represented in the sample as a whole. Unmarked numbers belong to inactive results. Calls of active or inactive are those of the source. Cut-off read from the data, not from the text of the source: active = growth inhibition above about 70%; inactive = the rest.

Key:
[1] = NCI Yeast Anticancer Drug Screen. Data for the rad50 strain (AID 155);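 note: 0% = growth of vehicle-only cultures of the same strain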; conditions: S. cerevisiae rad50 strain growth inhibition, active compounds read high
How it was run: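 DNA repair mutant yeast, compound exposure, growth read-out; inhibition is taken relative to vehicle.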

[2] = NCI Yeast Anticancer Drug Screen. Data for the mec2-1 strain (AID 157); conditions: S. cerevisiae mec2-1 strain, active compounds read high
How it was run: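 Test agents were screened against the mec2-1 yeast strain, with defined DNA repair or cell cycle alteration. Growth was scored as inhibition against vehicle-only controls.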

[3] = NCI Yeast Anticancer Drug Screen. Data for the sgs1 mgt1 strain (AID 161);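 note: 0% = growth of cultures given vehicle only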; conditions: S. cerevisiae sgs1 mgt1 strain, active compounds read high
How it was run: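 Inhibition of yeast growth, normalised to vehicle-treated controls, is reported for a strain bearing genetic alterations in DNA damage repair.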

[4] = NCI Yeast Anticancer Drug Screen. Data for the cln2 rad14 strain (AID 165);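 note: 0% = growth equal to vehicle treated cultures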; conditions: S. cerevisiae cln2 rad14 strain, active compounds read high
How it was run: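 Growth of compound-exposed yeast (cln2 rad14 genotype) measured and expressed as inhibition relative to vehicle.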

[5] = NCI Yeast Anticancer Drug Screen. Data for the bub3 strain (AID 167); conditions: S. cerevisiae bub3 mutant strain, active compounds read high
How it was run: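 In this screen, a yeast mutant lacking normal mitotic checkpoint function is challenged with compound. Relative growth versus vehicle gives the inhibition value.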

[6] = NCI Yeast Anticancer Drug Screen. Data for the mlh1 rad18 strain (AID 175); conditions: S. cerevisiae mlh1 rad18 strain growth inhibition, active compounds read high
How it was run: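 In this whole-cell yeast screen, a strain with altered DNA damage repair is challenged with compound, and its growth is measured against matched vehicle-treated controls.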

[7] = at 5.0 µM (retest, dose inferred, filed as 0.5)
[8] = at 50.0 µM (retest, dose inferred, filed as 5.0)

| Compound | growth inhibition [1, 7] | growth inhibition [1, 8] | growth inhibition ([1]; at 50.0 µM) | growth inhibition [2, 7] | growth inhibition [2, 8] | growth inhibition ([2]; at 50.0 µM) | growth inhibition [3, 7] | growth inhibition [3, 8] | growth inhibition ([3]; at 50.0 µM) | growth inhibition [4, 7] | growth inhibition [4, 8] | growth inhibition ([4]; at 50.0 µM) | growth inhibition [5, 7] | growth inhibition [5, 8] | growth inhibition ([5]; at 50.0 µM) | growth inhibition [6, 7] | growth inhibition [6, 8] | growth inhibition ([6]; at 50.0 µM) |
| --- | --- | --- | --- | --- | --- | --- | --- | --- | --- | --- | --- | --- | --- | --- | --- | --- | --- | --- |
| [N-]=[N+]=Nc1c([N+](=O)[O-])c(=O)n(-c2ccccc2)c2ccccc12 | -8% | 34% | 65.1% | -3% | 54% | 67.3% | 0% | 32% | 70% (active) | 27% | 21% | 46.9% | -21% | 62% | 61% | 4% | 57% | 68.2% |
| Oc1cc(Cl)cc2cc(Cl)cnc12 | 99% (active) | 99% (active) | 86.6% (active) | 96% (active) | 98% (active) | 91.2% (active) | 98% (active) | 98% (active) | 84.8% (active) | 97% (active) | 96% (active) | 87.7% (active) | 98% (active) | 99% (active) | 87.8% (active) | 98% (active) | 99% (active) | 82.3% (active) |
| Cc1cnc2c(c1C)C(=O)c1ccccc1C2=O | 27% | 92% (active) | 64.4% | 26% | 88% (active) | 50.2% | 27% | 81% (active) | 87% (active) | 27% | 75% (active) | 83.1% (active) | 32% | 91% (active) | 84.1% (active) | 26% | 92% (active) | 89.3% (active) |
| CNC(=O)OC1/C(C)=C\C(C)C(O)C(OC)CC(C)CC2=C(OC)C(=O)C=C(C2=O)N(C)C(=O)/C(C)=C/C=C\C1OC (stereo not given) | -24% | 25% | 65% | -28% | 70% (active) | 83.8% (active) | -22% | 39% | 65.8% | 8% | 68% | 50% | 9% | 80% (active) | 73.6% (active) | -3% | 68% | 51% |
| CN(C)c1ccc(/C=C(\C#N)c2cccc(Cl)c2)cc1 | 1% | -8% | 16.7% | -1% | 1% | 18% | 4% | 12% | 10.8% | -3% | -25% | 69.4% | 5% | 14% | 13.7% | -3% | -11% | -4.75% |
| CCCCCC(C)(O)C#CC(C)(O)CCCCC (stereo not given) | 2% | 99% (active) | 38.8% | 5% | 99% (active) | 4.55% | 1% | 99% (active) | 30.7% | 5% | 98% (active) | 75.7% (active) | 3% | 96% (active) | 21.3% | 2% | 99% (active) | 26.7% |
| C/C(=N\NC(=S)Nc1ccc(C(=O)O)cc1C)c1ccc2ccccc2n1 | 1% | 55% | 86.2% (active) | 20% | 62% | 97.8% (active) | -3% | 42% | 81.6% (active) | 11% | 30% | 33% | 0% | 45% | 34% | -1% | 49% | 91.7% (active) |
| C[C@H](CCC1=NCCN1)[C@H]1CC[C@H]2[C@@H]3CC[C@@H]4C[C@H](O)CC[C@]4(C)[C@H]3C[C@H](O)[C@]12C | 93% (active) | 99% (active) | 91.3% (active) | 26% | 76% (active) | 93.1% (active) | 39% | 99% (active) | 90.2% (active) | 59% | 99% (active) | 87.8% (active) | -10% | 99% (active) | 91.4% (active) | 32% | 99% (active) | 91% (active) |
| Cc1cc(Cc2ccccc2)ccc1O | 0% | 66% | 51.2% | -6% | 39% | 96.4% (active) | -1% | 50% | 55.8% | -5% | 15% | 57.5% | -11% | 47% | 81% (active) | 8% | 60% | 41% |
| Oc1cc(C(c2ccccc2)c2ccccc2)c2ccccc2c1O | 17% | 1% | 97.6% (active) | 26% | 8% | 98.5% (active) | 20% | 1% | 98.5% (active) | 13% | 0% | 97.7% (active) | 10% | 2% | 98.2% (active) | 34% | 1% | 97.8% (active) |
